The text below walks through data of the supplement of paper PMC6555819.

What all share (assay): PBM binding z-score (relative to random genomic background probes); higher = stronger binding; sequences stand for … in GC…GCGATTGACAGCGTAGAATGAAGG
Assay [1] concerns PPARg:RXRa DBDmut IVT, anti-RXR (DBD mutation: RXRa K156A/R161A, NR concentration 270 nM, RXRa partner concentration 90 nM). In a few lines:
(§1)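 Ligand-free nuclear receptor dimers were applied to custom Agilent 4×180K protein-binding microarrays whose double-stranded probes carried direct-repeat seeds, single-nucleotide variants, half-site ablations and random human genomic background sequences in 34-nt variable regions. Incubation lasted 1 h. Binding z-scores were computed against the random background probes from regression-normalized fluorescence.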

In assay [2] the test system is PPARg:RXRa IVT, anti-PPARg (NR concentration 270 nM, RXRa partner concentration 90 nM). In a few lines: as §1
Assay [3] has as its system PPARg DBDmut:RXRa IVT, anti-PPARg (DBD mutation: PPARg1 K132A/R137A, NR concentration 270 nM, RXRa partner concentration 90 nM). In a few lines: as §1
In assay [4] the test system is PPARg DBDmut IVT, anti-PPARg (DBD mutation: PPARg1 K132A/R137A, NR concentration 270 nM). In a few lines:
as §1

The test system of assay [5] is PPARg homodimer (NR concentration 180 nM). In a few lines:
as §1

For assay [6], the system named is PXR:RXRa (NR concentration 270 nM, RXRa partner concentration 90 nM). In a few lines:
as §1

For assay [7], the system named is PXR homodimer (NR concentration 270 nM). In a few lines:
as §1

In assay [8] the test system is RARa:RXR (NR concentration 270 nM, RXRa partner concentration 90 nM). In a few lines:
as §1

Assay [9] deals with RARa homodimer (NR concentration 270 nM). In a few lines: as §1
Assay [10] has as its system RARb:RXRa (NR concentration 270 nM, RXRa partner concentration 90 nM). In a few lines:
as §1

The subject of assay [11] is RARb homodimer (NR concentration 270 nM). In a few lines: as §1
The subject of assay [12] is RARg:RXRa (NR concentration 270 nM, RXRa partner concentration 90 nM). In a few lines:
as §1

Assay [13] deals with RARg homodimer (NR concentration 270 nM). In a few lines:
as §1

Assay [14] has as its system RXRa DBDmut IVT, anti-RXR (DBD mutation: RXRa K156A/R161A, NR concentration 90 nM). In a few lines:
as §1

The subject of assay [15] is RXRa homodimer (NR concentration 180 nM). In a few lines:
as §1

The test system of assay [16] is THRa:RXRa (NR concentration 90 nM, RXRa partner concentration 90 nM). In a few lines: as §1
The subject of assay [17] is THRa homodimer (NR concentration 90 nM). In a few lines: as §1
The test system of assay [18] is VDR homodimer (NR concentration 270 nM). In a few lines: as §1

For the sequence TCATGTAGGTAATACAGGTGAAAGTCGGCATCTA, the PBM binding z-score was determined as 3.86 in assay [1]; 3.68 in assay [2]; 0.771 in assay [3]; 0.521 in assay [4]; 0.456 in [5]; 0.27 in assay [6]. Also, the PBM binding z-score in assay [7] was -0.325; in assay [8], 0.507; in assay [9], 0.465; in [10], 0.0857; in assay [11], 0.12; in assay [12] it was 0.0242. Further, the PBM binding z-score in assay [13] is -0.0708; in assay [14], 0.736; in assay [15], 0.579; in assay [16], 0.531; in assay [17], -0.119; in [18], -0.0287.

With GCAGCTAGGTCAACTGATGGTCAGCTAAAGCTCG, the PBM binding z-score in assay [1] is 4.33; in [2], 4.15; in assay [3] it was -0.285; in assay [4] it was -1.01; in assay [5], 1.13; in assay [6], 1.2. Also, the PBM binding z-score in assay [7] was -0.968; in assay [8], 2.49; in [9], -0.66; in assay [10], 4.24; in assay [11] it was 3.08; in assay [12] it was 5.02. Besides, the PBM binding z-score in assay [13] is 5.33; in assay [14] it was 0.798; in [15] it was 2.52; in assay [16] it was 2.6; in [17] it was 0.305; in assay [18] it was -0.435.

With TCTATTAGTTGATTAGGGCAACCGGAACAGCGGA, the PBM binding z-score in [1] turned out to be 2.14; in assay [2], 1.3; in [3], 0.694; in assay [4], 0.839; in assay [5], 1.02; in assay [6], 0.35. Further, the PBM binding z-score in assay [7] stood at 0.534; in [8], 0.296; in [9], 0.818; in assay [10], 1.06; in assay [11], 0.786; in assay [12] it was 0.516. For the same sequence, the PBM binding z-score in assay [13] turned out to be 0.529; in assay [14] it was 1.16; in [15] it was 0.673; in assay [16], 0.816; in assay [17], 0.261; in [18], 0.547.

On to GCTAGTTGGTCAGTATAAGGTCACACACCGGTCG, for which the PBM binding z-score in assay [1] turned out to be 1.28; in assay [2] it was 2.3; in assay [3] it was 0.282; in assay [4], 0.251; in [5], 4.01; in [6], 4.26. Moreover, the PBM binding z-score in [7] amounted to 1.61; in assay [8] it was 4.86; in [9], 2.27; in assay [10] it was 3.5; in [11] it was 4.41; in assay [12], 4.28. Moreover, the PBM binding z-score worked out at 3.75 in assay [13]; 0.514 in assay [14]; 3.9 in [15]; 4.29 in assay [16]; 5.46 in [17]; 2.76 in assay [18].

As for GCATATAGGTAATACAAGCTGAAAGTCCGATTGT, the PBM binding z-score in [1] was 3.93; in assay [2] it was 2.4; in [3], 0.865; in assay [4] it was 0.595; in [5], 0.219; in assay [6], -0.13. Besides, the PBM binding z-score is -0.000493 in [7]; 0.243 in [8]; 0.388 in [9]; -0.475 in assay [10]; -0.29 in assay [11]; 0.165 in assay [12]. The PBM binding z-score in assay [13] was 0.41; in assay [14], 0.344; in assay [15], 0.524; in assay [16] it was -0.299; in [17], -0.467; in [18], -0.000967.

On to ACTATTAGTTGAGACGAGGGCAACCGTTAGGTTG, for which the PBM binding z-score amounted to 0.0606 in [1]; 0.467 in [2]; 0.0213 in assay [3]; 0.173 in assay [4]; 0.552 in assay [5]; 1.36 in [6]. The PBM binding z-score in assay [7] was 0.226; in assay [8], 0.588; in assay [9] it was -0.132; in assay [10] it was 1.1; in assay [11], 1.22; in assay [12], 0.448. In addition, the PBM binding z-score in assay [13] amounted to 0.848; in assay [14], 0.599; in assay [15], 0.373; in assay [16], 2.62; in assay [17], 0.14; in [18] it was 0.969.

As for CCTACTGGGCCATTCAGAGGTCGTTGATCATATG, the PBM binding z-score is 4.62 in assay [1]; 3.78 in assay [2]; -0.302 in assay [3]; 0.289 in assay [4]; 0.217 in assay [5]; 1.55 in [6]. Further, the PBM binding z-score was 0.112 in [7]; 1.27 in assay [8]; -0.226 in assay [9]; 1.11 in assay [10]; 1.58 in assay [11]; 1.55 in assay [12]. Further, the PBM binding z-score in assay [13] stood at 0.872; in assay [14], 0.268; in [15] it was 1.05; in assay [16] it was 1.28; in assay [17], 0.339; in assay [18], 2.12.
